The whole screen tested about 330,000 compounds, of which about 1,900 (0.58%) were called active. Inconclusive results (about 4%) are left out. The list is a sample of the results. Measured potencies and affinities stand elsewhere. A number with no mark means an inactive call. Cut-off read from the data, not from the text of the source: inconclusive = inhibition above about 70% without an active follow-up result; inactive = below that.
test: M. tuberculosis growth inhibition, HTS (AID 449762);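 note: bacterial growth assessed after seven days of incubation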; settings: M. tuberculosis H37Rv growth inhibition, 7H9 media; at 25 µM; active compounds read high

Compound	inhibition [%]
COCC1CCN(C(=O)c2cc(COc3ccccc3SC)on2)C1 (stereo not drawn)	-1.2
CSc1ccccc1OCc1cc(C(=O)N2CCSCC2)no1	4.18
CCOC(=O)[C@@]12C(=O)C(=O)N[C@]1(c1ccccc1)C1OCCCC12 (stereo partly drawn)	1.95
COc1ccc(Cn2c(-c3ccc(C)cc3)nc3c(c(=O)c4ccccc4n3C)c2=O)cc1	-5.96
Cn1c2ccccc2c(=O)c2c(=O)n(Cc3ccco3)c(-c3ccc(F)cc3)nc21	0.8
Cc1noc(C)c1CSCC(=O)Nc1cccc(C(F)(F)F)c1	-7.37
CCCCCCc1cc2cc(C(=O)NC)c(=N)oc2cc1O	2.6
CCCCCCc1cc2cc(C(=O)Nc3ccccc3)c(=O)oc2cc1O	-5.44
CCc1ccc(CNn2cnnc2SCC(=O)NC(C)(C)C)cc1	-7.47
CC1CN(CC(=O)Nc2ccc([N+](=O)[O-])cc2Br)CC(C)O1 (stereo not drawn)	0.73
NC(N)=NNC(=O)c1ccccc1Cl	-5.25
CCC/C(=N/NC(=O)c1ccccc1Cl)c1ccccc1	8.2
CN(Cc1ccccc1)CC(O)COc1ccc(CNCc2nccn2C)cc1 (stereo not drawn)	-8.78
NC(=O)CC(NC(=O)c1ccccc1)c1ccc(N2CCC(Cc3ccccc3)CC2)c([N+](=O)[O-])c1 (stereo not drawn)	5.54
CC(C)OCCCn1c(-c2ccco2)nc2nc3ccccc3nc21	0.09
CCCCCn1c(-c2ccco2)nc2nc3ccccc3nc21	16.5
C/C(=N\OCC(=O)Nc1ccccc1C(C)(C)C)c1ccc2c(c1)OCCO2	9.78
O=C(Cn1cnc2scc(-c3ccc(Br)cc3)c2c1=O)N1CCOCC1	2.04
Clc1ccc(CNC23CN4CN(CN(C4)C2)C3)c(Cl)c1	-14.8
O=C(Nc1ccncc1)c1cc(S(=O)(=O)N2CCCC2)ccc1Cl	5.2

Compound	inhibition [%]
N#Cc1nc(-c2ccc(OCc3ccccc3Cl)cc2)oc1NCCCn1ccnc1	0.78
N#Cc1nc(-c2ccc(OCc3ccc(Cl)cc3)cc2)oc1NCCCn1ccnc1	0.8
COc1ccc(C2C(C(C)=O)=C(O)C(=O)N2c2cccnc2)c(OC)c1 (stereo not drawn)	-10.5
Cc1cccc(N2C(=O)C(Cl)=C(N3CCOCC3)C2=O)c1	-0.44
O=C1C(Cl)=C(N2CCOCC2)C(=O)N1c1cccc(C(F)(F)F)c1	8.59
CCOCC(=O)N1CCC(Cc2ccccc2)CC1	12.3
CCOC(=O)C(=O)N1CCC(Cc2ccccc2)CC1	1.59
Cc1oc(-c2ccccc2F)nc1CSCC(=O)NC1CCCC1	-11.2
CC(C)(Oc1ccc(F)cc1)C(=O)OCC(=O)c1ccc(S(C)(=O)=O)cc1	3.45
CCOC(=O)c1nn(-c2cccc(Cl)c2)c2nc(Nc3ccccc3)cc(=O)n12	-3.5
CCOC(=O)c1nn(-c2ccc(F)cc2)c2nc(Nc3ccccc3)cc(=O)n12	38.7
O=C(Nc1ccccc1)C1CC(=O)n2ncnc2N1 (stereo not drawn)	-4.59
Cc1ccc(S(=O)(=O)N2[C@@H](c3ccc(Br)cc3)C(C(=O)O)=CC[C@H]2c2ccc(Cl)cc2)cc1	9.55
CCN(CC)C(=O)c1ccc(C(=O)c2c(C)cc(C)cc2C)cc1	-0.54
COc1ccc2c(Cl)c(-c3nnc(SCC(N)=O)n3C)sc2c1	-4.23
COc1ccc2c(Cl)c(-c3nnc(SCC(=O)c4ccccc4)n3C)sc2c1	5.59
COc1ccc(NC(=O)c2ccc3c(=O)n(-c4ccc(OC)cc4OC)c(=S)[nH]c3c2)c(OC)c1	40
Cc1ccccc1-c1ncc(CN2CCC(CO)(CCCc3ccccc3)CC2)cn1	22.1
CC(=O)c1cccc(CN2CCC(CO)(CCCc3ccccc3)CC2)c1	-3.4
Cc1c(-n2cc(C(=O)O)c(=O)c3cc(F)c(N4CCCC4)c(F)c32)c(=O)n(-c2ccccc2)n1C	5.31

Compound	inhibition [%]
Cc1cc(C)c(NC(=O)c2cn3c4c(c(N5CCN(C)CC5)c(F)cc4c2=O)OCC3C)c(C)c1 (stereo not drawn)	9.2
CCOc1cc(S(=O)(=O)N2CCN(S(=O)(=O)CC)CC2)c(OCC)cc1-n1cnnn1	0.44
O=C(O)/C=C/C(=O)Nc1nccs1	-2.62
O=C1C(C=NCCCN2CCCC2=O)=C(O)c2ccccc21	-5.89
COc1ccc(Cl)cc1NS(=O)(=O)c1cccc(C(=O)NC2CC2)c1	1.57
COc1ccc(-c2oc(NC(C)=O)c(C#N)c2-c2ccc(OC)cc2)cc1	3.57
COc1ccc(-c2oc(NC(=O)c3ccc(C)cc3)c(C#N)c2-c2ccc(OC)cc2)cc1	5.32
Cc1cc(C(=O)O)cc(S(=O)(=O)Nc2c(C)nn(C)c2C)c1C	-1.21
COc1cccc2cc(C(=O)OCc3ccccc3)c(=O)oc12	10.5
CN1OC(COC(=O)c2ccc(Cl)cc2)CC1c1ccccc1 (stereo not drawn)	19.7
CN1OC(COC(=O)c2ccccc2)CC1c1ccccc1 (stereo not drawn)	66.5
CCCn1cc(S(=O)(=O)c2ccc(F)cc2)c(=O)c2cc(OCC)ccc21	4.19
CC(=O)Nc1ccc(S(=O)(=O)Oc2cccc(/C=N/N=C3/NC(=O)C(CC(=O)O)S3)c2)cc1 (stereo not drawn)	-3.02
O=C(Nc1cccc(C(F)(F)F)c1)C(Sc1cccc[n+]1[O-])c1ccccc1 (stereo not drawn)	0.11
O=C(Nc1ccc(Cl)cc1C(F)(F)F)C(Sc1cccc[n+]1[O-])c1ccccc1 (stereo not drawn)	16.4
CS(=O)(=O)N(CC(=O)Nc1ccc(Br)cc1F)C1CCCCC1	-1.79
CC(=O)NCCC(=O)Nc1ccc(C(N)=O)cc1	3.35
O=C(/C=C/c1ccc([N+](=O)[O-])cc1)OCC(=O)N1c2ccccc2Sc2ccccc21	3.32

— PubChem BioAssay AID449762 (Southern Research Specialized Biocontainment Screening …, 2010)
